Assay results as given in PubChem BioAssay AID720526 (National Center for Advancing Translational Sciences (NCATS), 2013).
Inconclusive results are not listed. Calls of active or inactive are those of the source. Calls follow the shape of the dose curve; as a rule, active = well fitted activation curve with a large enough effect; inconclusive = small, poorly fitted or top-dose-only effect; inactive = no such curve, though single readings can be large or run the other way.

Assay: qHTS Assay for NPC1 Promoter Activators: Hit Validation Using Renila Luciferase Read-Out for NPC1; as to activity change, positive = activation: % of control where 0% means no effect
Conditions: Huh7 NPC1 promoter-luciferase reporter, luminescence, 24 h; series mostly up to 76.9 µM; activity change, positive = activation: at the top concentration
Summary of the method: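 Huh7 cells stably carrying NPC promoter-luciferase reporter, exposed to compound for 24 h at 37 deg C. Luminescence read 10 min after adding luciferase detection reagent at room temperature.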
Potency is read from the fitted curve at half-maximal effect.

Row | SMILES | activity change, positive = activation | Potency
1 | COc1ccccc1CNC(=O)COc1ccc(C)cc1 | 8.49% (inactive) | 
2 | CCCC(C)NC(=O)c1ccc(OCc2ccc(Cl)cc2)c(OC)c1 (centres undefined) | -13.6% (inactive) | 
3 | Nc1c(N(CCO)C(=O)/C=C/c2ccco2)c(=O)[nH]c(=O)n1Cc1ccccc1 | 13.3% (inactive) | 
4 | COc1ccc(-c2cc(C(=O)Nc3ccccc3F)on2)cc1 | -15.9% (inactive) | 
5 | CN(C)/C=N/c1c(C#N)cnn1-c1nc2ccccc2s1 | -0.131% (inactive) | 
6 | Cc1ccc(NC(=O)c2cccc(N3C(=O)CCC3=O)c2)nc1 | -4.36% (inactive) | 
7 | Cc1ccc(C(=O)c2cncc(Br)c2)cc1 | -4.32% (inactive) | 
8 | O=C(CCCN1C(=O)C(c2ccccc2)Oc2cccnc21)Nc1ccccc1Cl (centres undefined) | 15% (inactive) | 
9 | COCc1cc(C)nc(N/N=C/c2ccc(-c3ccc(Cl)cc3[N+](=O)[O-])o2)c1C#N | 14.9% (inactive) | 
10 | Cc1ccc(NC(=O)COC(=O)C2C3CC4OC(=O)C2C4C3)cc1Cl (centres undefined) | -9.24% (inactive) | 
11 | COc1ccc(NC(=S)NNC(=O)c2cccs2)cc1 | -67.6% (inactive) | 
12 | CCOC(=O)C1(Cc2cccc(Cl)c2)CCCN(C(=O)CCSC)C1 (centres undefined) | -3% (inactive) | 
13 | CC1(C)CC(=O)c2c(O)c(-c3ccccc3)c(=O)n(-c3ccccc3)c2C1 | 18.9% (inactive) | 
14 | COc1ccccc1OCCCC(=O)NCc1ccco1 | 6.95% (inactive) | 
15 | O=C(CSc1nnc(-c2ccc([N+](=O)[O-])cc2)o1)Nc1ccccn1 | -72.1% (inactive) | 
16 | CCN(Cc1nc2cc(Cl)ccc2c(=O)[nH]1)C(=O)C1CC(=O)N(c2cccc3ccccc23)C1 (centres undefined) | 13.5% (inactive) | 
17 | Cn1c(CCN2CCN(c3ccccc3)CC2)nc2cc(NC(=O)c3ccco3)ccc21 | -43.4% (inactive) | 
18 | O=C(O)CSc1nnc(-c2ccncc2)n1CCc1ccccc1 | 5.75% (inactive) | 
19 | Cc1ccc(C(=O)NC2CCN(CC(=O)Nc3c(C)cc(C)cc3C)CC2)cc1 | -9.61% (inactive) | 
20 | O=C(CSc1nnc(-c2csc3c2CCCC3)o1)Nc1ccccc1 | -80.6% (inactive) | 

Row | SMILES | activity change, positive = activation | Potency
21 | CCOc1ccc(CNC(=O)C2CCCN(S(C)(=O)=O)C2)cc1OC (centres undefined) | -6.53% (inactive) | 
22 | CC(=O)c1cccc(NC(=O)N2CCOCC2)c1 | -6.02% (inactive) | 
23 | Cc1ccc(NC(=O)Nc2cccc3ccccc23)cc1 | -1.3% (inactive) | 
24 | CC(C)CC(=O)N1CCN(c2ccc(NC(=O)c3ccco3)cc2)CC1 | 9.56% (inactive) | 
25 | N#C/C(=C\c1ccc[nH]1)C(=O)Nc1ccccc1Cl |  | 23.2 µM (active)
26 | CC(=O)Nc1nnc(SCC(=O)NCCOc2ccccc2)s1 | 3.94% (inactive) | 
27 | Cc1cccc(C)c1NC(=O)Nc1cccs1 | -0.0994% (inactive) | 
28 | CC(C)(C)NC(=S)NNC(=O)c1ccc2ncccc2c1 | -37.5% (inactive) | 
29 | O=C(/C=C/c1ccco1)NCC1OCCc2ccccc21 (centres undefined) | 11.3% (inactive) | 
30 | O=C(NNC(=O)C1COc2ccccc2O1)c1ccccc1O (centres undefined) | -71% (inactive) | 
31 | COC(=O)CSc1nc2cc3c(cc2cc1C#N)OCO3 | -11.1% (inactive) | 
32 | CC(=O)Nc1ccc(-c2csc(Nc3ncccn3)n2)cc1 | 4.37% (inactive) | 
33 | COc1ccc(/C=C\C(=O)c2c(O)ccc3c(C)cc(=O)oc23)cc1OC | -52.3% (inactive) | 
34 | COc1ccc(-c2nnc(SCC(=O)/C(C#N)=C(\C)N)o2)cc1 | 2.86% (inactive) | 
35 | O=[N+]([O-])c1cnccc1Nc1ccc(F)cc1 | -10.4% (inactive) | 
36 | O=C(CCNC(=O)c1ccc(Br)o1)NCc1ccc(Cl)cc1 | 2.26% (inactive) | 
37 | CCCCCCOc1ccc(OC(=O)c2cccnc2)cc1 |  | 1.84 µM (active)
38 | CCCOP(=O)(c1ccc(N(C)C)cc1)C(O)c1cccnc1 (centres undefined) | 5.33% (inactive) | 
39 | O=C(CSc1ncccn1)Nc1cccc2ccccc12 | 10.9% (inactive) | 
